This excerpt belongs to a sample that is enriched for hits.
AmpC detergent: qHTS Inhibitors of AmpC Beta-Lactamase (assay with detergent) | P00811 | AmpC hydrolysis of nitrocefin, absorbance 480 nm, 0.01% Triton | Potency, µM (top dose mostly 114 µM), for inactives: top-dose activity change, negative = inhibition, actives largely listed as inhibitors | 370,000 tested, 0.041% active;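 note: potency is the fitted concentration of half-maximal effect; 0% = no-compound wells and -100% = no-enzyme wells; nearly all actives have a fitted effect of over 25% in size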
Target sequence (P00811 whole entry, looked up): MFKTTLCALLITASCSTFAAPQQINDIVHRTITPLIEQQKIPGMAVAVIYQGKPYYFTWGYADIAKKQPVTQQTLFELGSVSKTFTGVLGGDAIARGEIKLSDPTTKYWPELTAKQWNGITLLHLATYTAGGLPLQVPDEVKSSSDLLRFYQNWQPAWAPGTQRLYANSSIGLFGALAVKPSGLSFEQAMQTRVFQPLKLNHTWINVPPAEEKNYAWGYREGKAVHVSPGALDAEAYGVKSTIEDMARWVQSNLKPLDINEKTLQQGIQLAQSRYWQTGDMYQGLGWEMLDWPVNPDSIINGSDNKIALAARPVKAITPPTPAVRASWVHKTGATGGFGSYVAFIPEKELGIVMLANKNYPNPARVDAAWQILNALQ
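20 mM phosphate pH 7.0 + 0.01% (detergent screen) or 0.0001% Triton X-100; 5.3 nM AmpC reagent; cpd preinc 15 min RT; nitrocefin (800 uM stock) to start; A480 q20 s × 4 min; Activity was normalised to no-enzyme and no-compound control wells.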
AmpC no deterg: qHTS Inhibitors of AmpC Beta-Lactamase (assay without detergent) | P00811 | AmpC nitrocefin hydrolysis, absorbance 480 nm, 0.0001% Triton | Potency, µM (titrated, usually from 57.1 µM), without a hit: at the top dose activity change, negative = inhibition, usual class: inhibitors | 330,000 tested, 0.52% active;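 note: potency is the fitted concentration of half-maximal effect; plate controls were no compound for no effect and no enzyme for full effect; nearly all actives have a fitted effect of over 20% in size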
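20 mM phosphate pH 7.0 + 0.01% (detergent screen) or 0.0001% Triton X-100; 5.3 nM AmpC reagent; cpd preinc 15 min RT; nitrocefin (800 uM stock) to start; A480 q20 s × 4 min; Activity was normalised to no-enzyme and no-compound control wells.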
Shiga toxin inh: A qHTS for Small Molecule Inhibitors of Shiga Toxin. Vero cells, Shiga toxin protein synthesis inhibition reporter. inhibition, % at 38.7 µM. 290,000 tested, 9.2% active. AID 2315, 2010; in the data active = inhibition mostly above about 28%, no sharp cut-off; inactive = mostly below about 43%; note: 0% is about no effect
NS1 inh: qHTS Assay for Inhibitors of Influenza NS1 Protein Function; Potency, µM (series often up to 46.1 µM), for inactives: at the highest dose activity, positive = more growth; 270,000 tested, 0.4% active; calls by dose curve; note: potency is the fitted concentration of half-maximal effect; actives are rising curves; nearly all actives have a fitted effect of over 50% in size
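Compounds were scored for reversing the slow growth caused by influenza A NS1 in S. cerevisiae, measured by optical density at 600 nm. Assay medium contained 2% galactose at pH 6.0; NS1-free yeast of the same strain were the positive control.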
CHX counter: Cycloheximide Counterscreen for Small Molecule Inhibitors of Shiga Toxin; cell reporter, cycloheximide protein synthesis inhibition counterscreen; max response, %; 300,000 tested, 12% active; in the data active = max response mostly above about 13%, no sharp cut-off; inactive = mostly below about 14%; note: read at 38.3 µM for the half of the compounds with a filed dose; 0% is about no effect
* hit, by the source's call; [ ] = another dose, or the depositor's remark. Unless noted, calls come from the whole dose curve; as a rule, active = well fitted curve in the direction sought with a large enough effect; inconclusive = small, poorly fitted or top-dose-only effect, or another doubt; inactive = no such curve, though single readings can be large; an effect the other way counts as inactive or inconclusive.

Screening COc1ccc(OC)c(NC(=O)CSc2ccc3nnc(-c4ccccn4)n3n2)c1 returned AmpC detergent -5%, AmpC no deterg -3%, Shiga toxin inh -2, NS1 inh 0% and CHX counter -2.
`CC(=O)c1cccc(NC(=O)Nc2ccc(C(=O)N3CCCC3)cc2)c1` gave AmpC detergent -7%, AmpC no deterg -26%, Shiga toxin inh 9, NS1 inh -3% and CHX counter -1.
Screening Cc1ccc(SCc2cn3c(C)csc3n2)cc1 returned AmpC detergent inconclusive, AmpC no deterg -15%, Shiga toxin inh 74*, NS1 inh -100% and CHX counter 44*.
Screening CCN(C(=O)COC(=O)c1ccccc1SCC(=O)NC1CCCCCCC1)C1CCS(=O)(=O)C1 (stereo unspecified) returned AmpC detergent 6%, AmpC no deterg 100%, Shiga toxin inh -4, NS1 inh -1% and CHX counter -2.
Screening CCOc1ccccc1N(C)C(=O)c1c2c(nc3ccccc13)C(=O)N(C1CCCCC1)C2 returned AmpC detergent -5%.
`O=C(Cc1csc2ccccc12)NCc1cccc(Br)c1` gave AmpC detergent -7%.
For CC(C)Oc1ccc(C2CC(=O)N(c3ccccc3)C2=O)cc1 (stereo unspecified) the results were AmpC detergent -5%, AmpC no deterg -4%, Shiga toxin inh 44, NS1 inh 3% and CHX counter 20*.
`O=C(Nc1ccc2c(c1)Cc1ccccc1-2)c1ccncc1` gave AmpC detergent -9%, AmpC no deterg -32%, Shiga toxin inh 66*, NS1 inh -27% and CHX counter 33*.
`Cc1ccc(NC(=S)/N=C(\N)Nc2nc(C)c3cc(C)ccc3n2)c(C)c1` gave AmpC detergent -5%, AmpC no deterg -29%, Shiga toxin inh -6, NS1 inh 16% and CHX counter 1.
Cc1cc(C(=O)Cn2nc(C(=O)O)c3ccccc3c2=O)c(C)n1-c1ccc(F)cc1 was read as AmpC detergent 0%, AmpC no deterg inconclusive, Shiga toxin inh 155*, NS1 inh -1% and CHX counter 49*.
`Cc1cc(Nc2ccc(O)cc2)ccc1N` gave AmpC detergent 5% and AmpC no deterg -22%.
`O=C(Cc1ccccc1)NC1(Cc2ccc(O)cc2)CCCCC1` gave AmpC detergent -5%, AmpC no deterg -31%, Shiga toxin inh -6, NS1 inh -1% and CHX counter -4.
For COc1cccc(C2C(C(=O)c3cccs3)=C(O)C(=O)N2CCN(C)C)c1OC (stereo unspecified) the results were AmpC detergent -4%, AmpC no deterg -12%, Shiga toxin inh 1, NS1 inh inconclusive and CHX counter 4.
Nc1nc(N)c(S(=O)(=O)c2ccccc2)c(Nc2ccccc2)n1 was read as AmpC detergent -1%.
`CCOC(=O)Cc1nnc(-c2ccccc2)o1` gave AmpC detergent 4%, AmpC no deterg -32%, Shiga toxin inh 36, NS1 inh -2% and CHX counter 22*.
O=C(c1cc(F)ccc1F)C1CCCN(C(=O)CCN2CCCCO2)C1 (stereo unspecified) was read as AmpC detergent 1%, AmpC no deterg 20%, Shiga toxin inh 23, NS1 inh 3% and CHX counter 17*.
For C/C(=N/OCC(=O)Nc1ccc(C)cc1C)c1cccs1 the results were AmpC detergent -9%, AmpC no deterg -12%, Shiga toxin inh -14, NS1 inh -78% and CHX counter 2.
Cc1cccc(NC(=O)C2CC(O)CN2C(=O)Oc2ccccc2)c1 (stereo unspecified) was read as AmpC detergent -2%, AmpC no deterg -5%, Shiga toxin inh 8, NS1 inh 2% and CHX counter -4.
For COc1ccc(N/C=C\C(=O)c2ccc3c(c2)OCO3)cc1OC the results were AmpC detergent 0%, AmpC no deterg 2%, Shiga toxin inh 24*, NS1 inh -33% and CHX counter 67*.
Nc1ccc(Br)c2c1C(=O)c1ccccc1C2=O was read as AmpC detergent -1%, AmpC no deterg -45%, Shiga toxin inh 20, NS1 inh -94% and CHX counter 28*.
Screening CCC1(CC)NC(=O)N(CC(=O)OC(C)C(=O)Nc2cc([N+](=O)[O-])ccc2OC)C1=O (stereo unspecified) returned AmpC detergent inconclusive, AmpC no deterg 7%, Shiga toxin inh -11, NS1 inh -3% and CHX counter 1.
CCOc1ccc(OCc2ccc(C(=O)NN)o2)cc1 was read as AmpC detergent -4%, AmpC no deterg -31%, Shiga toxin inh 54*, NS1 inh 8% and CHX counter 30*.
COc1cc(NC(=O)CC(C)S(=O)(=O)c2ccc3c(c2)CCN3C(C)=O)cc(OC)c1OC (stereo unspecified) was read as AmpC detergent 18%.
For COc1ccc(-c2cc(C(=O)OCc3ccccn3)c3ccccc3n2)cc1 the results were AmpC detergent 4%, AmpC no deterg 17%, Shiga toxin inh 10, NS1 inh -2% and CHX counter 27*.
Cc1cc(C(=O)CSc2nnnn2-c2ccccc2)c(C)n1CCc1ccccc1 was read as AmpC detergent 7%, AmpC no deterg 2%, Shiga toxin inh -11, NS1 inh -2% and CHX counter -2.
Screening CC1(C)CC(=O)c2cnc3c(C#N)cnn3c2C1 returned AmpC detergent 1%, AmpC no deterg -13%, Shiga toxin inh -4, NS1 inh 1% and CHX counter -1.
Screening CCOC(=O)/C=C1\SCC(=O)N1CC(=O)NC(c1ccccc1)c1ccccc1 returned AmpC detergent -14%, AmpC no deterg 28µM*, Shiga toxin inh -8, NS1 inh inconclusive and CHX counter -4.
For C=C1C(=O)O[C@@H]2[C@H]1[C@@H](OC(=O)/C(C)=C/C)C/C(C)=C\C(=O)/C=C(\C)[C@@H]2O the results were AmpC detergent -2%, AmpC no deterg 27%, Shiga toxin inh 51*, NS1 inh -2% and CHX counter 29*.
Cc1cccc(NC(=O)C2CCCN(S(=O)(=O)c3cnc[nH]3)C2)c1C (stereo unspecified) was read as AmpC detergent -6%.
For COc1ccc(OCC(O)CNC(=O)c2cccs2)cc1 (stereo unspecified) the results were AmpC detergent 6%, AmpC no deterg -15%, Shiga toxin inh 13, NS1 inh 0% and CHX counter 7.
`CC1CCN(c2ccccc2NC(=S)NC(=O)c2cccs2)CC1` gave AmpC detergent -3%, AmpC no deterg 10µM*, Shiga toxin inh -44, NS1 inh 9% and CHX counter -4.
`COc1ccc(S(=O)(=O)N2CCC(C(=O)NCC3CCCO3)CC2)cc1` (stereo unspecified) gave AmpC detergent 9%, AmpC no deterg -7%, Shiga toxin inh 51*, NS1 inh -21% and CHX counter 8.
O=C(/C=C/c1ccccc1)Nc1ccc2c(c1)OCCO2 was read as AmpC detergent 0%, AmpC no deterg -28%, Shiga toxin inh 30, NS1 inh -44% and CHX counter 25*.
For Cc1ccc(C(=O)CNc2ccc(C)c(Cl)c2)cc1 the results were AmpC detergent -19%, AmpC no deterg -20%, Shiga toxin inh 20, NS1 inh -26% and CHX counter 27*.
